Compounds with a hit are over-represented: about 19% of the library has one in this group of screens.
HT1080-NT tox: kills 2HG-producing HT-1080-NT fibrosarcoma cells. HT-1080-NT fibrosarcoma viability, CellTiter-Glo ATP luminescence, 48 h. Potency, µM (top dose mostly 46.1 µM), for inactives: at the top dose activity, negative = less viability, hits mostly cytotoxic. actives 1.6% (n = 360,000). AID 686970;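 note: NT is the 2HG producing partner of a matched IDH1 knockdown line; potency is the fitted concentration of half-maximal effect; 0% = DMSO-treated cells and -100% = media-only wells without cells; nearly all actives have a fitted effect of over 55% in size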
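Toxicity toward the 2HG-producing NT line was scored as %Activity, normalised to DMSO and no-cell wells, from CellTiter-Glo luminescence after 48 hours' treatment.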
IL1B secr inh: blocks inflammasome-driven IL-1 beta release; THP-1 LPS/ATP IL-1B secretion, AlphaLISA, 16 h; hits give low values; activity change, % at 57.5 µM; actives 4.7% (n = 360,000); AID 743279; in the data active = activity change below about -50%; inconclusive = mostly about -30% to -49%
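THP-1 cells pretreated 1 hr with compounds (up to 57.5 uM final), then stimulated with LPS (250 ng/mL final) plus ATP (1.25 mM final); secreted IL-1B measured by AlphaLISA after 16 hr, decreased signal indicating inhibition.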
HT1080 IDH1KD tx: kills HT-1080 cells with IDH1 knockdown. HT-1080 IDH1 knockdown viability, ATP luminescence, 48 h. actives 2% (n = 360,000). AID 686971. Potency, µM (doses to about 46.1 µM), for inactives: top-dose activity, negative = toxicity, hits mostly cytotoxic;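 note: potency is the fitted concentration of half-maximal effect; 0% = DMSO wells and -100% = cell-free medium wells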
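IDH1KD HT-1080 cells, 750/well, RPMI + 5% FBS; compound pinned after 2 h settling; 48 h, 37 °C; CellTiter-Glo luminescence; % activity normalised to DMSO and no-cell wells; curves fitted, classed by r2 and efficacy.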
DT40 TDP1 no CPT: qHTS for Inhibitors of human tyrosyl-DNA phosphodiesterase 1 (TDP1): qHTS in cells in absence of CPT. DT40 Tdp1-/- hTDP1 cells, no CPT, ATP luminescence, 48 h. Potency, µM (top dose mostly 46.2 µM), for the others: top-dose activity change, negative = growth inhibition, hits mostly inhibitors. actives 15% (n = 420,000). AID 686978, 2013; note: potency is the fitted concentration of half-maximal effect; nearly all actives have a fitted effect of over 55% in size
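A cellular qHTS used chicken DT40 cells lacking endogenous Tdp1 but carrying stably transfected human TDP1. Compounds were applied without camptothecin, and cell growth kinetics were judged by ATP-dependent luminescence after ≥48 hr.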
DT40 TDP1 CPT: DT40-hTDP1 cell growth loss with CPT | chicken DT40 Tdp1-/-;hTDP1 cells + 20 nM CPT, ATP luminescence, 48 h | Potency, µM (highest dose often 46.2 µM), without a hit: at the highest dose activity change, negative = growth inhibition, usual class: inhibitors | actives 12% (n = 420,000); note: potency is the fitted concentration of half-maximal effect; nearly all actives have a fitted effect of over 55% in size
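Chicken DT40 Tdp1-/- cells complemented with human TDP1, 400 cells/well, exposed to compounds plus 20 nM camptothecin for at least 48 h at 37 C; viability read as ATP content by CellTiter-Glo luminescence.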
* hit, by the source's call; ? = inconclusive; . = no result given; [ ] = remark or other dose. Unless noted, calls come from the whole dose curve; as a rule, active = well fitted curve in the direction sought with a large enough effect; inconclusive = small, poorly fitted or top-dose-only effect, or another doubt; inactive = no such curve, though single readings can be large; an effect the other way counts as inactive or inconclusive. Unless noted, % is set by controls: 0 for no effect and ±100 for the full control effect.

SMILES	HT1080-NT tox	IL1B secr inh	HT1080 IDH1KD tx	DT40 TDP1 no CPT	DT40 TDP1 CPT
CC(C)CN1CC(COCc2ccccc2)Oc2ccccc2S1(=O)=O (stereo not drawn)	-3.9%	-17.2	-7.0%	?	20.6µM*
COc1ccc2oc(C(=O)Nc3ccc(S(=O)(=O)N(C)C4CCN(C)CC4)cc3)c(C)c2c1	23.1µM*	?	18.4µM*	18.4µM*	?
COc1ccc(C(CCN2CCCC(C)C2)c2c(OC)cc(OC)c3c(C)cc(=O)oc23)cc1 (stereo not drawn)	-7.0%	-29.0	-6.9%	23.1µM*	13µM*
COc1ccc(OC)c(/C=C2\SC(N3CCCCC3)=NC2=O)c1	16.8%	?	7.6%	5.8µM*	7.31µM*
COc1ccc(CNC(=O)[C@@H](C)NC(=O)C2CCN(C(=O)[C@@H](N)CCSC)CC2)cc1	-2.5%	-18.9	?	-9.7%	-3.2%
CSc1nc(C)c2c(n1)N(c1ccc(F)cc1)CC2	12.3%	-13.1	3.5%	?	-2.3%
CCC(C)NCC(=O)Nc1ccc(-c2nc3cc(NC(=O)CNC(C)CC)ccc3o2)cc1 (stereo not drawn)	-20.2%	-3.2	-25.0%	7.31µM*	6.51µM*
Cc1ccc(S(=O)(=O)c2nnn3c2nc(NCc2cccs2)c2sccc23)cc1	.	.	.	-25.6%	-4.3%
CC(=O)n1c2ccccc2c2c1c1ccccc1n2C	23.1µM*	0.0	?	-22.6%	-19.0%
COc1ccc(-c2sc(Nc3ccccc3)n[n+]2-c2ccc(F)cc2)c(C)c1C	?	-11.4	-25.1%	10.3µM*	7.31µM*
CCC1CCC2(CC1)NNC(=S)NN2	-7.2%	11.5	-5.8%	18.4µM*	?
COc1cccc(NC(=O)Cn2cc(S(=O)(=O)Cc3ccccc3F)c3ccccc32)c1	.	.	.	18.4µM*	16.4µM*
CS(=O)(=O)c1ccc(C(=O)OCC(=O)c2ccc(Cl)s2)cc1	-4.8%	26.3	0.0%	-1.9%	-8.0%
CCCNC(=O)Cn1ncc2c3ccccc3n(CCC)c2c1=O	.	.	.	14.6µM*	?
CCc1nc(N2CCCC(C)C2)c2oc3ccccc3c2n1 (stereo not drawn)	?	0.6	?	?	?
CC(C)(C)OC(=O)N1CCC(c2c(C(=O)N3CCN(c4ccccc4F)CC3)cnn2C(C)(C)C)CC1	.	.	.	?	23.1µM*
COc1cc2c(cc1NC(=O)CC1SC(N3CCCC3)=NC1=O)oc1ccccc12 (stereo not drawn)	?	-28.1	?	20.6µM*	?
CC1C(=O)N(Cc2cn(CCC3OCCCO3)nn2)CCS(=O)(=O)N1Cc1ccc(-c2ccc(F)nc2)cc1 (stereo not drawn)	0.9%	28.4	1.5%	13µM*	?
O=C(Cc1n[nH]c(=O)c2ccccc12)N1CCN(S(=O)(=O)c2ccc(F)c(Cl)c2)CC1	-20.1%	-3.2	0.2%	-21.5%	-8.3%
O=C(CSC1=NS(=O)(=O)c2ccccc2N1)Nc1ccccc1F	5.8%	-5.4	9.1%	0.9%	4.1%
Cc1cccc(N2CCN(C(=O)Cc3ccc(-n4c(=O)[nH]c5ccsc5c4=O)cc3)CC2C)c1 (stereo not drawn)	-5.9%	-16.3	3.2%	?	3.5%
CCOCCCNC(=O)c1cc2c(=O)n(CC)c3ccccc3c2s1	?	0.0	-29.2%	?	?
Cc1cccc(C)c1N1C(=O)c2ccccc2NC(=O)C1C(=O)Nc1ccc(N2CCOCC2)cc1 (stereo not drawn)	-0.7%	12.5	9.1%	14.6µM*	?
Cc1nn(C(=O)c2cc([N+](=O)[O-])ccc2Cl)c(C)c1Br	8.8%	3.4	5.7%	14.4%	-15.9%
Cn1c(CSc2nc3ccccc3n2C)nc2ccccc21	6.2%	?	-0.3%	-11.8%	-23.1%
SMILES	HT1080-NT tox	IL1B secr inh	HT1080 IDH1KD tx	DT40 TDP1 no CPT	DT40 TDP1 CPT
CCc1ccc(CN(Cc2ccco2)C(=O)c2cc(-c3ccc(Cl)cc3)on2)cc1	.	.	.	14.6µM*	?
COc1ccccc1-n1ncc2c(=O)[nH]c(SCC(=O)Nc3ccc(Cl)cc3)nc21	.	.	.	-20.3%	9.5%
CCN(CC)CCCNC(=O)c1cc2c(=O)n(CC)c3ccccc3c2s1	?	-57.0*	?	?	?
CN1CCC(N(C)C(=O)c2cccc(S(=O)(=O)N3CCc4ccccc43)c2)CC1	-7.6%	-23.8	-4.5%	-8.4%	-14.9%
C=CCn1c(C)cc(C(=O)CSc2nc3ccccc3o2)c1C	-3.2%	-80.5*	-5.6%	?	16.4µM*
O=C(Cn1nc2n(c1=O)-c1ccccc1SC2)N/N=C/c1cccnc1	-1.8%	54.9	8.2%	-4.3%	-1.9%
O=S1(=O)c2c(F)cccc2OC(COc2ccccc2)CN1CCc1ccc(F)cc1 (stereo not drawn)	3.3%	-20.1	5.7%	16.4µM*	?
CCCC(O)(CCC)C(=O)NN1CCCCC1	24.4%	19.5	3.6%	?	23.1µM*
CN(C1CCCCC1)S(=O)(=O)c1cc2c(cc1Cl)NC(=O)CO2	-16.3%	11.2	-11.3%	7.6%	-1.5%
O=C1NC(=O)/C(=C\c2ccc(N3CCOCC3)o2)N1	15.9%	-16.3	14.2%	13.6%	23.8%
O=C(NCc1nnc2n1CCN(Cc1cc3c(cc1Cl)OCO3)CC2)C1CCOC1 (stereo not drawn)	.	.	.	-3.6%	7.4%
Oc1ccccc1C=NNC(=S)Nc1ccc(F)cc1	?	-95.0*	5.8µM*	1.46µM*	0.92µM*
CCCc1cc(NCCCN2CCOCC2)n2c(nc3ccccc32)c1C#N	4.7%	?	5.5%	20.6µM*	16.4µM*
Cn1c(CN2CCCCC2)nc2cc(NS(=O)(=O)c3ccc(F)cc3)ccc21	3.9%	-1.5	6.4%	?	-16.1%
CC(=O)N1CCCc2cc(S(=O)(=O)N3CCCC(C(=O)Nc4cccc(Cl)c4C)C3)ccc21 (stereo not drawn)	.	.	.	?	16.4µM*
CCOc1ccccc1NC(=O)CCC(=O)Nc1ccccc1OCC	1.2%	26.6	-0.5%	-6.2%	4.4%
COc1ccc(C(=O)COC(=O)CCNS(=O)(=O)c2ccccc2)cc1Br	-6.8%	4.6	-9.8%	-11.5%	-13.7%
Cc1cccc(S(=O)(=O)NC(=O)C2(C)CCN2C(=O)Cc2cc(F)ccc2F)c1 (stereo not drawn)	4.8%	-22.4	?	-7.6%	-11.5%
CC(C)(C)c1ccc(S(=O)(=O)NCCN2CCOCC2)cc1	2.8%	-0.3	1.6%	-23.7%	-21.0%
CS(=O)(=O)c1ccc(-c2cc(NC=O)c3ncc(-c4ccc(F)cc4)n3c2)cc1	?	-13.7	?	23.1µM*	23.1µM*
CC(=O)N1CCN(c2ccc(NC(=O)c3ccc(N4CCCC4)c([N+](=O)[O-])c3)cc2Cl)CC1	?	-21.3	?	?	?
CSCCNC(=O)C1(C)CCN1C(=O)c1sccc1C (stereo not drawn)	1.9%	12.0	22.0%	1.6%	-4.6%

Bioassay records (PubChem BioAssay)
